The nature of test [1]: qHTS assay to test for compound auto fluorescence at 535 nm (green) in HEK293 cells (AID 720680). A general note: Quantitative high-throughput screening tests each substance at several concentrations.
A short description of test [2]: qHTS assay to test for compound auto fluorescence at 460 nm (blue) in HEK293 cell free culture (AID 720681). Put shortly:
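Compounds were added to cell-free DMEM with 10% FBS and fluorescence read directly. The blue channel used 405 nm excitation and 460 nm emission, with triamterene as the reference fluorophore.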

Test [3] can be described thus: qHTS assay to test for compound auto fluorescence at 535 nm (green) in HEK293 cell free culture (AID 720682). Put shortly:
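Measurement is a direct plate read of green fluorescence (485 nm in, 535 nm out) after compound addition to serum-supplemented DMEM lacking cells, with fluorescein used to express intensities.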

Test [4] is described as follows: qHTS assay to test for compound auto fluorescence at 590 nm (red) in HEK293 cell free culture (AID 720683). Put shortly:
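Cell-free wells of DMEM with 10% FBS received compound, and intrinsic fluorescence was read at excitation/emission 540/590 nm. Values expressed as equivalence to Rose Bengal sodium.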

The nature of test [5]: qHTS assay to test for compound auto fluorescence at 590 nm (red) in HepG2 cell free culture (AID 720684). Put shortly:
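Rose Bengal sodium served as the reference for red signal. Test compounds were dispensed into serum-containing MEM (10% FBS) without cells, and plates were read at 540/590 nm.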

Test [6] in a line: qHTS assay to test for compound auto fluorescence at 460 nm (blue) in HepG2 cell free culture (AID 720685). Put shortly:
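Cell-free plates of MEM plus 10% FBS received 23 nL compound or DMSO vehicle; blue-channel (405/460 nm) intensity scored against triamterene as reference fluorophore.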

The nature of test [7]: qHTS assay to test for compound auto fluorescence at 460 nm (blue) in HepG2 cells (AID 720687). Put shortly: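 HepG2 cells in MEM with 10% FBS, attached overnight at 37 C, were exposed to compound or DMSO for 1 hr at 37 C, 5% CO2. Blue fluorescence was read at 405/460 nm, with triamterene as reference fluorophore.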
Test [8] has as its target Glucocorticoid receptor (Homo sapiens) (UniProt P04150). As to the kind of experiment: qHTS assay to identify small molecule agonists of the glucocorticoid receptor (GR) signaling pathway (AID 720691; active means well fitted activation curve with a large enough effect in the signal ratio in the repeat runs, not every such curve was filed as active; the % refers to the signal ratio). Put shortly:
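Cells: GR-bla HeLa, endogenous GR with stably integrated GRE-beta-lactamase reporter. Treatment 18 h, 37 C, compounds delivered in DMSO. Detection via LiveBLAzer B/G FRET substrate, 2 h RT, fluorescence intensity.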

The target is the same in test [9]. As to the kind of experiment: qHTS assay to identify small molecule antagonists of the glucocorticoid receptor (GR) signaling pathway (AID 720692; active means well fitted inhibition curve with a large enough effect in the signal ratio in the repeat runs, not every such curve was filed as active; the % refers to the signal ratio; further: potency means the concentration at half of the fitted maximal effect). Put shortly: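 Quantitative HTS in antagonist format: HeLa cells expressing endogenous GR and a stably integrated GRE-bla reporter, stimulated with 5 nM dexamethasone (final) alongside test compounds for 18 h.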
The nature of test [10]: qHTS assay to identify small molecule antagonists of the glucocorticoid receptor (GR) signaling pathway - cell viability counter screen (AID 720693). Further: nearly all actives have a fitted effect of over 55% in size. Further: potency means the concentration at half of the fitted maximal effect.
Test [11] in a line: qHTS assay for identifying genotoxic compounds that show differential cytotoxicity against isogenic chicken DT40 cell lines with known DNA damage response pathways - wild type cell line (AID 743012). Further: nearly all actives have a fitted effect of over 60% in size. Further: potency means the concentration at half of the fitted maximal effect. Put shortly:
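Luminescent ATP viability signal (CellTiter-Glo, 30 min RT) recorded after wild type DT40 cells were incubated with compounds for 40 h at 37 C/5% CO2.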

Test [12] in a line: qHTS assay for identifying genotoxic compounds that show differential cytotoxicity against isogenic chicken DT40 cell lines with known DNA damage response pathways - Rev3 mutant cell line (AID 743014). Further: nearly all actives have a fitted effect of over 55% in size. Further: potency means the concentration at half of the fitted maximal effect.
The nature of test [13]: qHTS assay for identifying genotoxic compounds that show differential cytotoxicity against isogenic chicken DT40 cell lines with known DNA damage response pathways - Rad54/Ku70 mutant cell line (AID 743015). Further: nearly all actives have a fitted effect of over 60% in size. Further: potency means the concentration at half of the fitted maximal effect.
A short description of test [14]: qHTS assay to identify small molecule antagonists of the androgen receptor (AR) signaling pathway - cell viability counter screen (AID 743033; further: nearly all actives have a fitted effect of over 45% in size; further: potency means the concentration at half of the fitted maximal effect).
A short description of test [15]: qHTS assay to identify small molecule antagonists of the androgen receptor (AR) signaling pathway using the MDA cell line - cell viability counter screen (AID 743041; further: nearly all actives have a fitted effect of over 45% in size; further: potency means the concentration at half of the fitted maximal effect). Put shortly:
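Cytotoxicity counter screen: MDA-kb2 AR-luc cells, compound + R1881, 16 h, 37C, 0% CO2; CellTiter-Fluor added at 15.5 h, fluorescence read after 30 min.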

The nature of test [16]: qHTS assay to identify small molecule antagonists of the thyroid receptor (TR) signaling pathway - cell viability counter screen (AID 743064). Further: nearly all actives have a fitted effect of over 50% in size. Further: potency means the concentration at half of the fitted maximal effect. Put shortly: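 Compounds were tested on GH3.TRE-Luc cells in the presence of T3 at 1 nM final. Following 23.5 h at 37 °C, cell viability was quantified by CellTiter-Fluor.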
Test [17] can be described thus: qHTS assay to test for compound auto fluorescence at 535 nm (green) in HepG2 cell free culture (AID 720686).
Test [18] addresses Androgen receptor (Homo sapiens) (UniProt P10275). As to the kind of experiment: qHTS assay to identify small molecule antagonists of the androgen receptor (AR) signaling pathway using the MDA cell line (AID 743042; further: nearly all actives have a fitted effect of over 55% in size). Put shortly:
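MDA-kb2 breast carcinoma cells carrying MMTV-luciferase (AR/GR responsive) were co-treated with compounds and the agonist R1881 for 16 h at 37C. Inhibition read as ONE-Glo luminescence; CellTiter-Fluor fluorescence measured in parallel for cytotoxicity.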

Test [19] shares this target. As to the kind of experiment: qHTS assay to identify small molecule antagonists of the androgen receptor (AR) signaling pathway (AID 743035; active means well fitted inhibition curve with a large enough effect in the signal ratio in the repeat runs, not every such curve was filed as active; the % refers to the signal ratio). Put shortly:
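Quantitative HTS of the Tox21 10K library used HEK293 AR-UAS-bla cells stimulated with R1881 alongside compound for 16 h at 37C, followed by beta-lactamase FRET detection (LiveBLAzer B/G, 2 h, RT).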

The target is the same in test [20]. As to the kind of experiment: qHTS assay to identify small molecule agonists of the androgen receptor (AR) signaling pathway (AID 743036; active means well fitted activation curve with a large enough effect in the signal ratio in the repeat runs, with a control signal flat, not every such curve was filed as active; the % refers to the signal ratio). Put shortly:
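Beta-lactamase under UAS control, stably integrated in HEK293 GripTite cells, reports receptor activation. After 16 h compound treatment, cells received FRET substrate for 2 h at room temperature before fluorescence reading.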

Several values for one entry are separate records, joined by “and”; a condition that tells them apart may be missing. Identical values can stand only once. Records with an inconclusive call do not appear. A structure can be active in one record and inactive in another. Activity calls are given as the source filed them. Unless noted, the call rests on the fitted dose curve; in most records, active means well fitted curve in the direction sought with a large enough effect in the repeat runs; inconclusive means weak or mixed curves; inactive means no such curve, though single readings can be large; an effect the other way counts as inactive or inconclusive.

Sequence of Glucocorticoid receptor (Homo sapiens) (P04150 whole entry, looked up): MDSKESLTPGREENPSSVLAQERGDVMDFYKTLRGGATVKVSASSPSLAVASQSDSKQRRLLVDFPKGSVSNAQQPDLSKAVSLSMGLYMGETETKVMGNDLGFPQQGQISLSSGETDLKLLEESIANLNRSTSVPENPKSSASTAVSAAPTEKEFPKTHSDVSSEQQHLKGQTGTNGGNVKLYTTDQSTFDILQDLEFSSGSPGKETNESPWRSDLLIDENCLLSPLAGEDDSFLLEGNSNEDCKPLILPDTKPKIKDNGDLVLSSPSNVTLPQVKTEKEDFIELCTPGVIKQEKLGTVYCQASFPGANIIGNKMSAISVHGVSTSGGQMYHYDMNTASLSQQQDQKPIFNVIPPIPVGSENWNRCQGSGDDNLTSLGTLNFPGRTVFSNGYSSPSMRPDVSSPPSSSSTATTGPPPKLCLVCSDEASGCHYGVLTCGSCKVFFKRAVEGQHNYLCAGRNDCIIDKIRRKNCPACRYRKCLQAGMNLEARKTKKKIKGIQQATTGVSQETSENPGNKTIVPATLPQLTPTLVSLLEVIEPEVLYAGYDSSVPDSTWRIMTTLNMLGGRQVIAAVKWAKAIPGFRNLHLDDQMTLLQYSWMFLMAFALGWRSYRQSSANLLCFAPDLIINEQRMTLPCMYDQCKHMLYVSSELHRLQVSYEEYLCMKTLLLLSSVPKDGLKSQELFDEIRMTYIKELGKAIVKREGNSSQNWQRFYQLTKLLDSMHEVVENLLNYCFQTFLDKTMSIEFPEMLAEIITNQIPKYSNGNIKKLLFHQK
Sequence of Androgen receptor (Homo sapiens) (P10275 whole entry, looked up): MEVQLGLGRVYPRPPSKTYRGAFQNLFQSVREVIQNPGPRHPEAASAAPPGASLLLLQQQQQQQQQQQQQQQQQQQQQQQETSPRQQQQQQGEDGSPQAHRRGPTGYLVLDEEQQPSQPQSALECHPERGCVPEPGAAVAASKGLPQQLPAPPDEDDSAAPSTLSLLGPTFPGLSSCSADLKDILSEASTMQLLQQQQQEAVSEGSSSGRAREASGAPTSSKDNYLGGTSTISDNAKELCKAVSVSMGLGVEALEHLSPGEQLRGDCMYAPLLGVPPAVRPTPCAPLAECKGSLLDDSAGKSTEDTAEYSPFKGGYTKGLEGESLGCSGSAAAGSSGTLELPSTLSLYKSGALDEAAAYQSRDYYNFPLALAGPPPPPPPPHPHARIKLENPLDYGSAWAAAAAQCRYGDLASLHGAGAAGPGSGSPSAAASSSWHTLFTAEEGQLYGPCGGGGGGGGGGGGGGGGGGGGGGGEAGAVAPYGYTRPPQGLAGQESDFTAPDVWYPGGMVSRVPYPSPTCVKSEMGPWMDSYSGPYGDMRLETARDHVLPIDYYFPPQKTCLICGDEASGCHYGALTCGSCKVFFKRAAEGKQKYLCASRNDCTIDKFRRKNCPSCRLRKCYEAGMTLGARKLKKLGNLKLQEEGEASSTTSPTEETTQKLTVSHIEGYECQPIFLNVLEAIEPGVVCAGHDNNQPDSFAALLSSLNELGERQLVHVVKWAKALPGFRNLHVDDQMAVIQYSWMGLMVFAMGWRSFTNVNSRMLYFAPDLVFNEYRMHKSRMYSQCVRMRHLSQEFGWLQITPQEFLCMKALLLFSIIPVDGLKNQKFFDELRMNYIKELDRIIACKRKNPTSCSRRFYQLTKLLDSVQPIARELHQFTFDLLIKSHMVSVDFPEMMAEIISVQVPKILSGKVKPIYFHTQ

With `CNCCC(Oc1ccc(C(F)(F)F)cc1)c1ccccc1` (stereo not drawn), the Potency entry in test [1], in test [2], in [3], in test [6], in test [7] and in test [8] was “inactive” throughout. For the same molecule, the Potency result in test [9] and in test [10] was “inactive” each time. In addition, the molecule was called inactive in [4] and in test [5]. Also, the Potency in test [11] was 5.31 µM (active) and 9.56 µM (active); in [12], 6.68 µM (active) and 6.03 µM (active); in [13], 6.68 µM (active) and 8.52 µM (active); in test [14], 48.4 µM (active); in test [15], 27.8 µM (active) and 53.8 µM (active); in test [16], 11.9 µM (active) and 9.56 µM (active).
In the case of `CC(C)(O)CCC(C)(C)O`, the Potency entry in test [1], in test [2], in test [6], in test [17], in test [8] and in [9] was “inactive” throughout. The Potency entry in test [10], in [11], in [12], in test [13], in [14] and in test [18] was “inactive” each time. For the same molecule, the Potency result in test [16] was “inactive”. In addition, the call in [4] and in [5] was inactive.
With `Cc1cccc2n[nH]nc12`, the Potency result in [1], in test [2], in test [6], in test [17], in test [7] and in [10] was “inactive” throughout. Also, the Potency result in test [11], in test [13], in test [14] and in test [16] was “inactive” throughout. Also, the call in test [4] and in test [5] was inactive.
As to `Clc1ccc2c(c1)C(N1CCNCC1)=Nc1ccccc1O2`, the Potency entry in test [1], in test [2], in [6], in [17], in test [8] and in test [10] was “inactive” each time. Moreover, in test [14], the Potency entry is “inactive”. Besides, the molecule was called inactive in test [4] and in [5]. Moreover, the Potency in test [9] is 19 µM (active) and inactive; in test [11] it was 26.6 µM (active) and 7.7 µM (active); in [12] it was 29.8 µM (active) and 9.69 µM (active); in [13], 26.6 µM (active) and 10.9 µM (active); in [16], 30.6 µM (active).
Consider `COC(c1ccccc1)(c1ccccc1)[C@H](Oc1nc(C)cc(C)n1)C(=O)O`, for which the Potency entry in [1], in test [2], in [6], in test [7], in test [8] and in test [10] was “inactive” in each case. The Potency result in [11], in [12], in [13], in test [14] and in test [15] was “inactive” throughout. For the same molecule, the outcome in [4] and in [5] was inactive.
With `O`, the Potency entry in test [1], in test [2], in test [6], in test [17], in test [7] and in test [10] was “inactive” throughout. Moreover, the Potency result in [13], in [14] and in test [16] was “inactive” in each case. Also, the outcome in test [4] and in test [5] was inactive. For the same molecule, the Potency result in test [11] was “inactive and 13.9 µM (active)”.
On to `Cc1cc(C2(c3cc(C)c(O)cc3C)OS(=O)(=O)c3ccccc32)c(C)cc1O`, for which the Potency result in test [1], in [2], in test [6], in test [17], in [7] and in test [8] was “inactive” in each case. Further, the Potency entry in [10], in [11], in test [13] and in [14] was “inactive” in each case. In addition, the molecule was called inactive in test [4] and in test [5]. Moreover, the Potency in test [15] is 30.6 µM (active); in test [16] it was 54.5 µM (active).
As to `Cc1ccc(S(=O)(=O)Oc2ccc(N=Nc3ccc(-c4ccc(N=Nc5c(O)ccc6cc(S(=O)(=O)O)cc(S(=O)(=O)O)c56)c(C)c4)cc3C)cc2)cc1`, the Potency entry in test [1], in test [2], in [6], in [17], in test [8] and in [10] was “inactive” throughout. Besides, the Potency result in [14], in [19] and in [20] was “inactive” throughout. For the same molecule, the outcome in test [4] and in test [5] was inactive. Besides, the Potency is 27.4 µM (active) and 17.8 µM (active) in [12]; 54.7 µM (active) and 11.2 µM (active) in test [13]; 54.7 µM (active) and 35.5 µM (active) in test [15]; 27.4 µM (active) and 17.8 µM (active) in test [16].
For the molecule `CCCCOCCOC(=O)c1ccccc1C(=O)OCCOCCCC`, the Potency entry in test [1], in test [2], in test [6], in test [17], in test [7] and in test [10] was “inactive” in each case. Also, the Potency result in test [15] and in test [16] was “inactive” throughout. Also, the result in test [4] and in [5] was inactive. In addition, the Potency was 42.4 µM (active) and 27.3 µM (active) in test [12]; 42.4 µM (active) and 61.1 µM (active) in test [13]; 53.8 µM (active) and inactive in test [14].
Regarding `c1ccc2c(c1)CCCC2C1=NCCN1` (stereo not drawn), the Potency entry in test [1], in test [2], in test [6], in test [17], in test [7] and in [10] was “inactive” in each case. In addition, the Potency entry in [11], in [12], in test [13], in test [14], in test [15] and in test [16] was “inactive” in each case. For the same molecule, the outcome in test [4] and in [5] was inactive.
In the case of `CCCCCCCCCCCC[N+](C)(C)C`, the Potency entry in test [1], in test [2], in test [6], in [17], in test [7] and in [8] was “inactive” in each case. Further, the result in test [4] and in test [5] was inactive. In addition, the Potency was 21.8 µM (active) and 21.9 µM (active) in [9]; 24.5 µM (active) and 17.4 µM (active) and 38.9 µM (active) in [10]; 861 nM (active) and 243 nM (active) and 217 nM (active) in test [11]; 432 nM (active) and 137 nM (active) and 217 nM (active) in test [12]; 543 nM (active) and 217 nM (active) in test [13]; 48.9 µM (active) and 49 µM (active) and 38.9 µM (active) in test [14]. Further, the Potency in [16] is 17.2 µM (active) and 13.7 µM (active) and 15.4 µM (active).

Values taken from PubChem BioAssay (Tox21).
